The campaign covered roughly 68,000 compounds. About 2,700 (4%) showed an effect of 50% or more. This is one part of a sample in which strong results are shown more often than they occur.

This assay deals with Plasmodium berghei. As to the kind of experiment: Screen against P. berghei liver stage (PbLuc), transformed with Luciferase, at 2uM. Particulars: tested at 2 uM. Type of assay: functional, HepG2.
As for `COc1ccc(OCc2nc(C(=O)N3CCCNC(=O)C3)co2)cc1`, the INHIBITION came out at 22.84%.
With `COc1ccc(N2CCN(C(=O)CCc3n[nH]c(C)n3)CC2=O)cc1`, the INHIBITION amounted to 62.3%.
With `Cn1cncc1C(=O)N1C[C@@H]2CCN(c3cnccn3)C[C@@H]2C1` the figure was 5.44%; with `CS(=O)(=O)NCC(=O)N[C@H]1CN(CC2CC2)C[C@@H]1c1ccccc1`, 48.93%; with `Cc1noc(C(C)N(C)CC(=O)NCCc2ccc(Cl)cc2)n1` (stereo not given), 11.8%.
In the case of `O=C(CCNC(=O)C1CCCC1)NCc1cccnc1-n1cncn1` it was -18.67%; in that of `COCCN1C[C@H]2CCN(C(C)=O)CC[C@H]2S1(=O)=O`, 43.05%; in that of `CC(C)(C)n1ncc(NCCc2ccccc2C(F)(F)F)c(Cl)c1=O`, -59.58%.
With `COCc1nc(CNc2cc(C)on2)cs1` the figure was -65.51%.
Turning to `CC(Cn1cccn1)NCC(=O)NCCc1cccs1` (stereo not given), the INHIBITION was found to be 66.99%.
In the case of `Cc1nc(C)n(CC2CN(c3ccc(C#N)cn3)CCO2)n1` (stereo not given) it was -16.42%.
With `COc1cc(CNC(=O)Nc2nnc(C(F)(F)F)s2)ccc1O`, the INHIBITION is listed as 45.4%.
With `CC(C)(O)CCc1cccc(C(=O)N2CCC[C@H]2C(N)=O)c1` the figure was 6.26%; with `c1ccc(CN2Cc3ccnn3CC(COCc3cccnc3)C2)nc1` (stereo not given), 50.32%; with `COc1ccccc1CC(=O)N1CCC(NCc2cccnc2)CC1`, -135.87%.
In the case of `Cc1cc(CN(C)C(=O)NC2CCN(Cc3ccccn3)CC2)no1` it was -7.82%.
`O=C(c1nc(=O)[nH][nH]1)N1CCCCCC1`: the INHIBITION turned out to be 33.9%.
With `O=C([C@H]1CC[C@@H]2[C@@H](CCN2Cc2nccs2)O1)N1CCCCO1` the figure was 23.93%; with `CNc1ncc(CN2CCC(CCc3ccccc3)CC2)cn1`, 49.87%.
As for `COCc1ccc(C(=O)NS(=O)(=O)c2ccc3c(c2)CCC(=O)N3)cc1`, the INHIBITION is 24.36%.
Regarding `CC(C)c1nc(C2CCCN(C(=O)CCCn3cncn3)C2)no1` (stereo not given), the INHIBITION turned out to be -45.72%.
With `CCCc1cc(=O)[nH]c(SCc2ccccn2)n1` the figure was 4.95%; with `CC(C)c1nc2n(n1)CC(NCc1nnc(C3CC3)o1)CC2` (stereo not given), -30.61%; with `CCc1nnc(CNC(=O)CCN2CCN(c3cccc(C)c3)CC2)s1`, -27.19%.
In the case of `Cc1cnn(CC2CCCN2Cc2cc(C)no2)c1` (stereo not given) it was -4.43%.
In the case of `COc1ncc(-c2ccc(O)cc2)c(OC)n1` it was 24.44%; in that of `c1ccc(OC2C[C@@H]3CN(Cc4cnccn4)C[C@@H]3C2)cc1` (stereo not given in full), 50.32%.
Consider `COCCN(C)C(C(=O)O)c1ccc2ccccc2c1` (stereo not given), for which the INHIBITION is given as 10.75%.
With `CN(Cc1ccccc1)CC(O)Cn1cnc2cc(F)ccc2c1=O` (stereo not given) the figure was -75.13%.
In the case of `Fc1ccccc1CN1CCCN(c2ccc3cc[nH]c3n2)CC1` it was -1.87%; in that of `CCC(NC(=O)c1cc(NC(C)=O)ccc1Cl)c1cc(C)ccn1` (stereo not given), 57.75%; in that of `Cc1nc(-c2ccncc2)ncc1C(C)NC(=O)Cn1ccccc1=O` (stereo not given), 10.02%.
With `CN(CCSc1ccccc1)C(=O)c1cn2c(n1)CNCC2` the figure was 54.29%; with `CC(C)N1CC[C@H](c2nc3ccc(C(F)(F)F)cc3[nH]2)C1`, 4%.
In the case of `Cn1c(-c2ccccc2Cl)nc2cc(C(=O)NC(CO)CO)cnc21`, the INHIBITION worked out at 56.89%.
In the case of `Cc1ccc(N2C[C@H]3CCN(Cc4ccncc4)C[C@H]3C2)nn1` it was 16.63%; in that of `COc1cc(C(=O)N(Cc2cnn(C)c2)C(C)C)ccc1OCC(N)=O`, -61.5%; in that of `COC(=O)c1ccc(C(=O)NCc2ccco2)nc1`, -44.93%.
Turning to `COc1ccc(C)cc1-n1cnnc1C1CC(=O)N(C)C1` (stereo not given), the INHIBITION worked out at 43.57%.
As for `CCn1cc(S(=O)(=O)NCC(OC)c2ccccc2)cn1` (stereo not given), the INHIBITION is listed as 58.12%.
Regarding `CN1CCCC(c2cccc(-c3cccc(F)c3)n2)C1` (stereo not given), the INHIBITION is listed as 13.88%.
In the case of `CCn1nc(C)c(-c2cncn2Cc2ccccc2CN(C)C)c1C` it was 17.29%; in that of `CC(=O)NC(C)(C)c1noc(C2(C#N)CCCCC2)n1`, 22.41%.
In the case of `c1cnnc(N2CCCC(NCc3ccc(-n4cncn4)cc3)C2)c1` (stereo not given) it was 32.79%; in that of `COCC1CC2(CCN(C(=O)c3ccccc3C)CC2)CN1C(C)C` (stereo not given), 24.86%; in that of `CN(Cc1ccc(Cl)s1)C(=O)COc1cccc(C(N)=O)c1`, 34.61%.
With `O=C(c1ccncc1F)N1CCc2onc(COc3cccnc3)c2C1` the figure was 54.89%; with `O=C(O)c1ccccc1-n1cnc(CN2CCCCCC2)c1`, 25.41%; with `COc1ccc(-n2nc(C3CC3)nc2CCn2cnnn2)cc1`, -4.15%.
With `CN(Cc1noc(C2CC2)n1)C1CCN(CCc2cccs2)C1` (stereo not given), the INHIBITION is listed as 30.88%.
On to `Cn1cc(CN2CC[C@H]3O[C@H](C(=O)Nc4cnccn4)CC[C@H]32)cn1`, for which the INHIBITION was -20.89%.
With `CC(c1nc(C(C)(C)C)no1)N1CCC(N2CCCC2)CC1` (stereo not given) the figure was 4.52%.
With `Cc1nc2c(c(NCC(c3cccnc3)N3CCOCC3)n1)CCNC2` (stereo not given) the figure was -10.09%; with `CC(C)(CCS(C)(=O)=O)CNc1ccc2ccc(F)cc2n1`, 50.93%; with `COC(=O)CNC(=O)c1sccc1N(C)S(=O)(=O)c1ccc(Cl)cc1`, 3.38%.
With `O=C(NCc1ccccc1)N1CCn2c(Cn3cccn3)cnc2C1` the figure was 6.33%; with `O=C(c1ccncc1)N1CCCC1C1CCN(Cc2ccccc2)CC1` (stereo not given), 45.82%; with `C[C@H](c1ccc(Cl)cc1)n1c(C2CC2)n[nH]c1=O`, 62.51%.
For the compound `CC(CNC(=O)c1ccc(Cl)cc1F)N1CCCC1` (stereo not given), the INHIBITION is 9.57%.
With `O=C1CC2(CCCNC2)C(=O)N1Cc1ccc(Cl)cc1` (stereo not given) the figure was -59.66%.
With `CCOCc1nnc(NCc2ccsc2)o1` the figure was -19.14%; with `C[C@@H](O)[C@H](NC(=O)c1csc2nc(-c3ccccc3F)cn12)C(N)=O`, 16.95%.
In the case of `O=C1NCCN1C1CCN(Cc2nc(-c3ccc(F)cc3)no2)CC1` it was 21.39%.
For the compound `CC(C)(CNC(=O)Nc1ccc(S(=O)(=O)C(F)F)cc1)N1CCOCC1`, the INHIBITION came out at 53.63%.
In the case of `COc1ccc(CN2C[C@@H]3CN(Cc4cccnc4)CCO[C@@H]3C2)cc1` it was 39.57%.
